# Reference: PMC4336329 (PLoS ONE, 2015)
# Among all 310,000 compounds or so, about 14,000 (4.5%) showed an effect of 50% or more. The effect is printed as a negative number. The sample holds strong results, similar compounds and a random draw of the others, so the mix is not that of the screen.
# Biological target: human ether-à-go-go-related gene (hERG) potassium channel (human, UniProt Q12809)
# Test: primary screen, population patch clamp on CHO cells stably expressing hERG; higher = less effect of the substance
# 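Note: peak tail current of the secondary pulse compared with the same well before compound.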
# Sequence of human ether-à-go-go-related gene (hERG) potassium channel (Q12809 whole entry, looked up): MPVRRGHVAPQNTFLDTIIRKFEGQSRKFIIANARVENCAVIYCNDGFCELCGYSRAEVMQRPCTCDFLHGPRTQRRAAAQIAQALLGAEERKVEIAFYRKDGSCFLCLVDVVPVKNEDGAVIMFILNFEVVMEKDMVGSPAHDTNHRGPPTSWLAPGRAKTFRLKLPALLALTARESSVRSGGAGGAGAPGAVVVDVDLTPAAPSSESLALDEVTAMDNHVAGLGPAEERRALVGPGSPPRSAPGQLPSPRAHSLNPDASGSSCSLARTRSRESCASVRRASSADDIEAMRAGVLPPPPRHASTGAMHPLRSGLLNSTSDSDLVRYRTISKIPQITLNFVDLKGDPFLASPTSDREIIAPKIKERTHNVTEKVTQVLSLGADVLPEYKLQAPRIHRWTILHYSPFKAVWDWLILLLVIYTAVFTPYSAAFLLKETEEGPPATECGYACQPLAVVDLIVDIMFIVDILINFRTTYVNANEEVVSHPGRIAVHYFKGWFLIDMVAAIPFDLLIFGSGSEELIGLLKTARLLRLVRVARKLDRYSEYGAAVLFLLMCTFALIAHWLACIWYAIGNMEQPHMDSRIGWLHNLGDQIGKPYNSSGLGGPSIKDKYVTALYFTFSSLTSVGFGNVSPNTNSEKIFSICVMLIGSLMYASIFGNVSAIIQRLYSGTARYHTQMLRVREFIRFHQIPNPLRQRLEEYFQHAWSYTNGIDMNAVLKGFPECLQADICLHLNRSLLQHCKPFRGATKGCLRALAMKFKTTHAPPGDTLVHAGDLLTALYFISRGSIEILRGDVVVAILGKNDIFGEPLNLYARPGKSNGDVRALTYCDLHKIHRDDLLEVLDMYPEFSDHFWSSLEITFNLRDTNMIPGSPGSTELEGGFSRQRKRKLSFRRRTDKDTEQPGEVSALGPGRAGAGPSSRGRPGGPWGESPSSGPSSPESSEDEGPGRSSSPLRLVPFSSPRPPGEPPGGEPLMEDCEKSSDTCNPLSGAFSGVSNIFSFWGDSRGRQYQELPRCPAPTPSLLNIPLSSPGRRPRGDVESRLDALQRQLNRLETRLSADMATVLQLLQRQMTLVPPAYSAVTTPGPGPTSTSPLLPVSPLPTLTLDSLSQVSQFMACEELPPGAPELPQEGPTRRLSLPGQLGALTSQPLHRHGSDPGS
row,SMILES,"hERG current change (%, negative = inhibition) at 10uM"
1,COc1ccc(CNC(=O)C(c2ccco2)N(Cc2ccccc2)C(=O)Cc2cccs2)cc1 (centres unmarked),18%
2,Cc1c(C(=O)O)oc2c1C(O)CCC2 (centres unmarked),0.768%
3,O=C(N/N=C/c1cc(O)ccc1[N+](=O)[O-])c1ccc2c(c1)OCCO2,-2.12%
4,COc1ccc(C(=O)C[n+]2ccc3c(c2)nc(-c2cc(OC)c(OC)cc2OC)n3C)cc1.[Br-],6.93%
5,Cc1nc2sc(C(c3cccc(F)c3)N3CCCCC3)c(O)n2n1 (centres unmarked),4.79%
6,C/C=C(/C)C(=O)Nc1cccc(C2=NOC3(C2)C[C@@H](C(N)=O)N(C(=O)CCCCC)C3)c1 (some centres unmarked),-40.1%
7,CN(C)c1nc2n(c(=O)n1)CCO2,20.3%
8,CC(O)CNC(=O)c1ccc(-c2nn(C)c(=O)c3ccccc23)cc1 (centres unmarked),-0.479%
9,CC(C)N1CCC(=NNC(=O)c2cccs2)CC1,25.6%
10,O=C(NCc1ccc(F)cc1)C1CCCN(S(=O)(=O)c2cccc3nonc23)C1 (centres unmarked),19.6%
11,CCOc1ccccc1CN1CCN(C/C=C/c2ccc(OC)cc2)CC1CCO (centres unmarked),-65%
12,CCCCOCCCNC(=O)c1ccc(OC)cc1,-6.63%
13,COc1ccc(C2(C)NC(=O)N(CC3CCCCC3)C2=O)cc1 (centres unmarked),9.8%
14,Cl.O=C(COc1ccc(Cl)cc1)N(c1ccc(Cl)cc1)C1CN2CCC1CC2 (centres unmarked),-65.1%
15,Cn1c(=O)c2c(nc(SCCN3CCOCC3)n2Cc2ccccc2)n(C)c1=O,-32.5%
16,CCOc1ccccc1N1CC(C(=O)N(C)Cc2cccnc2)CC1=O (centres unmarked),15%
17,O=S1OC(c2ccccc2)c2cc(Cl)ccc21 (centres unmarked),11%
18,COc1ccc(/C(C)=N/NC(=O)C2C3CCCCC32)c(OC)c1 (centres unmarked),-0.79%
19,CCOC(=O)C1CCN(C(=O)COC(=O)Cc2ccc(Cl)cc2)CC1,-22.7%
20,O=C(Cc1ccccc1)N1CCN=C1SCc1cccc([N+](=O)[O-])c1,-22.6%
21,O=C(NCc1ccc2c(c1)OCO2)c1ccc(Br)s1,6.32%
22,c1ccc2[nH]c(CCCc3nc4ccccc4[nH]3)nc2c1,-7.32%
23,O=C(C[n+]1cccc(C(=O)N/N=C/c2ccc(Br)cc2)c1)c1ccccc1,-56.5%

row,SMILES,"hERG current change (%, negative = inhibition) at 10uM"
1,O=c1[nH]c(N2CCN(c3ccccc3)CC2)nc2c1CCCC2,2.28%
2,COc1ccc(C(=O)C2CCCN(Cc3ccc(Sc4nncn4C)o3)C2)cc1F (centres unmarked),-15.4%
3,COCCNC(=O)Nc1ccc2c(c1)N(C)C(=O)CS2,11.5%
4,COc1ccc(NC(=O)CCC(=O)N(Cc2ccc(OC)c(OC)c2)c2nccs2)cc1,13.5%
5,COc1cc(OC)c(OC)cc1CN1CCCC(C(=O)c2ccccc2SC)C1 (centres unmarked),-58.5%
6,Cc1c(Cc2ccccc2)c(=O)oc2cc(OCC(=O)N3CCC(C(=O)O)CC3)ccc12,6.24%
7,O=C(N/C(=C\c1cccs1)C(=O)N1CCOCC1)c1ccco1,0.17%
8,Cc1cc(NC(=O)CCC(=O)N(CCC(C)C)C(C(=O)NC2CCCC2)c2ccccc2C)no1 (centres unmarked),-21.5%
9,CS(=O)(=O)NC1c2cccc3cccc(c23)C1Sc1nncn1/N=C/c1ccco1 (centres unmarked),-21.1%
10,CCCN(CC(=O)Nc1ccc(Cl)cc1Cl)C(=O)CC(NC(C)=O)c1ccccc1 (centres unmarked),0.715%
11,CCC(=O)Nc1ccc(NC(=O)c2cc3ccccc3o2)cc1,-2.45%
12,CCOC(=O)N1CCN(C(=O)c2ccc(SC)cc2OC)CC1,-2.46%
13,Cc1ccc(-n2c(C)cc(/C=N/NC(=O)c3ccncc3)c2C)cc1C,17.3%
14,Cc1ccc(N2CC(c3nc4ccccc4n3C)CC2=O)cc1 (centres unmarked),-21.5%
15,OCCC1CN(Cc2ccncc2)CCN1C1CCCC1 (centres unmarked),-8.58%
16,COc1cc(CNCc2ccccn2)ccc1OCc1ccccc1Cl.Cl,-58.3%
17,Cc1c(C)n(CCc2ccccc2)c2ncnc(NCCCO)c12,-40.1%
18,Cc1ccc(C(=O)CSc2nnc(-c3ccncc3)n2C)cc1,-3.2%
19,O=C(Oc1c(CN2CCOCC2)cc(Cl)c2cccnc12)c1cccs1,-21.9%
20,CS(=O)(=O)N1CCN(Cc2ccc([N+](=O)[O-])cc2)CC1,-23.6%
21,Cc1ccc(C(=O)c2ccc(C(F)(F)F)cc2)cc1,7.79%
22,Cc1ccccc1NC(=O)c1ccc([N+](=O)[O-])o1,11.5%
23,Cn1c(=O)n(CC(=O)O)c(=O)c2c1nc1n2CCCN1CCc1ccccc1,13.6%

row,SMILES,"hERG current change (%, negative = inhibition) at 10uM"
1,Cc1ccc(/C=N/N2CCN(c3ccccn3)CC2)cc1,2.68%
2,CCN(CC)CCNCC(=O)Nc1ccc(Cl)cc1C(=O)c1ccccc1.O=C(O)C(=O)O,-75.2%
3,CC(C)O.COC(=O)Nc1ccc2c(c1)N(C(=O)CCN1CCN3CCCC3C1)c1ccccc1CC2.Cl.O (centres unmarked),1.43%
4,CC(/C=N/n1cnnc1)=C\c1ccco1,-16.9%
5,COc1ccc(/C=N/NC(=O)c2cc(C)n(-c3ccccc3)c2C)cc1OC,-53.2%
6,COc1ccc(C(=O)NC2CC3CCCC(C2)N3Cc2ccccc2)cc1OC (centres unmarked),-23.6%
7,O=S(=O)(Nc1ccc2c(c1)OCCO2)c1cccc2nsnc12,-11.2%
8,Cc1ccc(C(=O)N(Cc2cccnc2)Cc2cc3cc(C)ccc3n3nnnc23)cc1,-23.8%
9,O=C(CN1CCOCC1)Nc1ccc(Br)cc1C(=O)c1ccccc1,-32.4%
10,CN(Cc1ccccc1)C(=O)c1ccccc1NC(=O)c1ccco1,20%
11,CCOC(=O)c1nsnc1NCCSC(=N)N.I,3.69%
12,O=C(NCCCc1ccccc1)c1ccc(-n2cncn2)c([N+](=O)[O-])c1,-60.5%
13,CN1CCC(=C(c2ccccc2)c2ccc(Br)cc2)CC1.Cl,-68.3%
14,CCC(=O)Nc1ccc(N/C(N)=N/c2nc(C)cc(C)n2)cc1,-4.25%
15,COc1ccc2nc(C)cc(N/N=C/c3ccccc3)c2c1,-17.1%
16,O=C(O)c1ccc2c(=O)n3c(nc2c1)/C(=C/c1ccccc1Br)CC3,4.66%
17,O=C(CN1CCCCCC1)Nc1c(Cl)cc(Cl)cc1Cl,-5.28%
18,CN1C=CC=C/C1=C1\SC(=S)N(C2CCCCC2)C1=O,-52.3%
19,O=C(CCc1ccccc1)N1CCN(c2ccccn2)CC1,-9.9%
20,Cc1cc(C)n(CCN(C)C(=O)CCc2nnc(-c3ccc4c(c3)OCO4)o2)n1,-51.7%
21,COc1ccc(C2SCCN2S(=O)(=O)c2ccccc2)cc1 (centres unmarked),-4.42%
22,Clc1ccc(CN2CCC(c3ccccc3)CC2)cc1,-59.1%
23,Cc1cc(Nc2c(C)n(C)n(-c3ccccc3)c2=O)c2ccccc2n1,-20.3%

row,SMILES,"hERG current change (%, negative = inhibition) at 10uM"
1,Cc1ccc(NC(=O)NCCN2CCN(c3ccccc3)CC2)cc1Cl,16.7%
2,CCC(=O)N(CCC(Cc1ccccc1)c1ccco1)Cc1ccco1 (centres unmarked),-1.81%
3,CCCn1c(N)c(Sc2ccc(Cl)cc2)c(=O)n(CCC)c1=O,-43.3%
4,CNC(=O)c1c(NC(=O)c2ccc(S(=O)(=O)N3CC(C)OC(C)C3)cc2)sc2c1CCN(C(C)C)C2 (centres unmarked),-26.9%
5,CCCn1c(=O)c(C(=O)NCc2ccncc2)c(O)c2ccccc21,-63%
6,COc1ccc2oc(C(=O)OC(C)C(=O)N3CCC(C)CC3)c(C)c2c1 (centres unmarked),-5.44%
7,C(=N\N1CCN(c2ccccn2)CC1)/c1ccccn1,13.5%
8,CCc1ccccc1NC(=O)C(CC)Sc1nc2cc3c(cc2c(=O)n1Cc1ccco1)OCO3 (centres unmarked),17.1%
9,COc1cccc(NC(=O)[C@H](Cc2ccccc2)NC(=O)[C@@H]2Cc3ccccc3CN2)c1,-2.99%
10,CCOP(=O)(OCC)C(NS(=O)(=O)c1ccccc1)C(Cl)(Cl)Cl (centres unmarked),11.9%
11,CCOC(=O)c1c(C)[nH]c(C(=O)COC(=O)C23CC4CC(CC(Cl)(C4)C2)C3)c1C,11.6%
12,CCN1CCc2c(sc(NC(=O)c3ccc(C(=O)c4ccccc4)cc3)c2C(N)=O)C1.Cl,-55.4%
13,CCN(C(=O)c1cccs1)c1nc(-c2ccc(OC)cc2)cs1,23.1%
14,Cc1ccc([C@@H]2[C@@H]3C(=O)N(C)C(=O)[C@@H]3[C@]3(Cc4ccccc4)C(=O)N(CCO)CC(=O)N23)o1,0.221%
15,O=C(/C=C/c1cccs1)c1ccc(Br)cc1,7.19%
16,CCN1CCCC1CNC(=O)c1ccc(N2CCOCC2)c(NS(=O)(=O)c2ccc(OC)cc2)c1 (centres unmarked),-24.4%
17,Cc1ccc(C)c2[nH]c(=O)c(C(c3nnnn3CCc3ccccc3)N3CCOCC3)cc12 (centres unmarked),-59.4%
18,COC(=O)c1ccc(CN2CCN(CC(C)C)C(CCO)C2)cc1 (centres unmarked),-3.11%
19,C[C@H](NC(=O)c1cc2c([nH]c3ccccc32)c(-c2ccccc2)n1)C(=O)O,11.8%
20,CCn1c(COc2ccc(=O)n(-c3ccccc3)n2)nnc1SCC(=O)OC,9.02%
